High-throughput results as filed in PubChem BioAssay.
Shown are actives, neighbours in structure and some others; about 3.1% of the full set was active somewhere.
PLK1 PBD block – PLK1 (human) polo-box domain binding inhibition; P53350; Plk1 PBD binding of FITC phosphopeptide, fluorescence polarization; Potency, µM, inactives show max response, negative = inhibition, actives largely listed as inhibitors; 360,000 compounds, 2.8% hits; AID 720504; also: potency is read from the fitted curve at half-maximal effect; series mostly up to about 57 µM; % is scaled to controls: 0 for no effect and ±100 for the full control effect; nearly all actives have a fitted effect of over 65% in size
Pin1 inh – blocks the human prolyl isomerase Pin1; Q13526; Pin1 FP peptide displacement, HiFluor488, 10 min; Potency, µM (doses to about 115 µM), without a hit: at the top dose activity, negative = inhibition, hits mostly inhibitors; 390,000 compounds, 0.009% hits; AID 504891; active = well fitted inhibition curve with a large enough effect in the polarisation, with a control signal flat, not every such curve was filed as active; inconclusive = small, poorly fitted or top-dose-only effect, or effect the other way, or a change in a side signal; inactive = no such curve, though single readings can be large or run the other way; the % refers to the polarisation; also: potency is read from the fitted curve at half-maximal effect; % is scaled to controls: 0 for no effect and ±100 for the full control effect
Target sequence (Q13526 whole entry, looked up): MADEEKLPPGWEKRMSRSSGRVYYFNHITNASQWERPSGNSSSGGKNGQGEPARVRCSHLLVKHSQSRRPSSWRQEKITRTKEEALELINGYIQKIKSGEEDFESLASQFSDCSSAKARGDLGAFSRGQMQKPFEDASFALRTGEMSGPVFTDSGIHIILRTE
Tb PFK inh-1 – inhibitors of T. brucei phosphofructokinase; Potency, µM (titrated, usually from 57.5 µM), for inactives: at the highest dose activity, negative = inhibition, most hits filed as inhibitors; O15648; 330,000 compounds, 0.17% hits; AID 485367; T. brucei PFK, ADP-Glo luminescence;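 also: potency is read from the fitted curve at half-maximal effect; 0% = uninhibited 1x PFK enzyme wells and -100% = no-enzyme wells; nearly all actives have a fitted effect of over 60% in size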
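Activity is normalized to no-enzyme wells (full inhibition) and 1.25 nM enzyme wells (no inhibition). Reaction: 0.5 mM F6P, 0.1 mM ATP, 45 min RT, ADP-Glo luminescence; concentration-response curves fitted and classed by quality.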
VDR inh – inhibitors of human vitamin D receptor. P11473. VDR-SRC2-3 peptide fluorescence polarization, 2 h. Potency, µM, for the others: max response, negative = inhibition, most hits filed as inhibitors. 400,000 compounds, 0.93% hits; also: potency is read from the fitted curve at half-maximal effect; % is scaled to controls: 0 for no effect and ±100 for the full control effect
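Inhibition of the VDR/SRC2-3 peptide interaction is quantified by fluorescence polarization. Compounds (23 nl, pintool) incubate with the reagents for 2 hours at ambient room temperature.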
S-ASM inh – blocks human secretory acid sphingomyelinase | AID 504937 | placental ASM, HMU-PC fluorogenic substrate, 60 min | 340,000 compounds, 0.006% hits | Potency, µM (titrated, usually from 57.5 µM), without a hit: at the top dose activity change, negative = inhibition, hits mostly inhibitors; also: potency is read from the fitted curve at half-maximal effect
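Steps: dispense placental human ASM, pin compound, wait 10 min at room temperature, add HMU-PC0 substrate at 9 uM final, incubate 60 min at 37 °C, add stop solution raising pH to 10, read fluorescence.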
TDP1 inh – TDP1 (human) enzyme inhibition | recombinant TDP1, AlphaScreen DNA substrate cleavage | Potency, µM (titrated, usually from 130 µM), without a hit: at the top dose activity change, negative = inhibition, hits mostly inhibitors | 350,000 compounds, 0.28% hits; also: potency is read from the fitted curve at half-maximal effect; % is scaled to controls: 0 for no effect and ±100 for the full control effect; nearly all actives have a fitted effect of over 40% in size
Target sequence (Q9NUW8 whole entry, looked up): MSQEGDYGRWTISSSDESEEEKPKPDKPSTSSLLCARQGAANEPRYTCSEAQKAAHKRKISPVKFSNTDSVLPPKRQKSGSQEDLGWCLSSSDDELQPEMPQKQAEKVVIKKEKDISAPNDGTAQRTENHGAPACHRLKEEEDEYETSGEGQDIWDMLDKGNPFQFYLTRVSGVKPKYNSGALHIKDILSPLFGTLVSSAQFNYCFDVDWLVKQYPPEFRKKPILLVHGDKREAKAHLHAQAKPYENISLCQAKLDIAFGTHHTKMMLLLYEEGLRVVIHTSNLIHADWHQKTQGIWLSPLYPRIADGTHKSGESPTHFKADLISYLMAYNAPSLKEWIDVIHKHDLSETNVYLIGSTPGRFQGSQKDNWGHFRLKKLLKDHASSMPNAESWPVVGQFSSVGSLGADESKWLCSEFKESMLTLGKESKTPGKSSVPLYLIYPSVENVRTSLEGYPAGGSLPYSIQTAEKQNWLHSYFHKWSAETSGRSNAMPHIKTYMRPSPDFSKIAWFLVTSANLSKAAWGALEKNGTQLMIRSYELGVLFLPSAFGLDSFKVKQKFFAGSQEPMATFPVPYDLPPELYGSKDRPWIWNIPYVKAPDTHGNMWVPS
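Tdp1 1 nM final; 15 min RT w/ cpd; substrate 15 nM, 5 min; beads 10 ug/ml, 10 min; AlphaScreen read. Neg ctrl: no enzyme.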
TbPFK ATP – Tb phosphofructokinase inhibition, orthogonal luminescence; shares compounds with Tb PFK inh-1; Tb PFK enzyme, ATP depletion, Kinase-Glo Plus luminescence; Potency, µM (doses to about 57.5 µM), inactives show top-dose inhibition; 1,100 compounds, 47% hits; calls by dose curve; also: potency is read from the fitted curve at half-maximal effect; nearly all actives have a fitted effect of over 60% in size
Tb PFK inh-2 – T. brucei PFK enzyme inhibition, hit validation | shares compounds with Tb PFK inh-1 | 1,100 compounds, 41% hits | purified T. brucei PFK, ADP-Glo luminescence, 45 min | Potency, µM (top dose mostly 57.5 µM), without a hit: top-dose activity change, negative = inhibition, usual class: inhibitors;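 also: potency is read from the fitted curve at half-maximal effect; plate controls were full PFK enzyme control for no effect and no enzyme control for full effect; nearly all actives have a fitted effect of over 60% in size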
USP1 UbRho – validation of human USP1/UAF1 inhibitors; Potency, µM (titrated, usually from 56.8 µM), for inactives: at the top dose activity change, negative = inhibition, most hits filed as inhibitors; AID 540327; shares compounds with VDR inh; Ub-Rhodamine cleavage, fluorescence kinetic read; 50 compounds, 50% hits
VDR inh confirm – inhibits human vitamin D receptor, primary hit validation. VDR-coactivator inhibition assay, qHTS confirmation. AID 602199. 840 compounds, 89% hits. Potency, µM, hits mostly inhibitors. shares compounds with VDR inh; also: potency is read from the fitted curve at half-maximal effect
VDR FP fluor – blocks human VDR-coactivator binding in fluorescein assay | shares compounds with VDR inh | VDR-coactivator binding, fluorescein fluorescence polarization | Potency, µM (titrated, usually from 57.1 µM), inactives show at the highest dose activity change, negative = inhibition, usual class: inhibitors | 840 compounds, 48% hits | AID 602200; also: potency is read from the fitted curve at half-maximal effect
VDR bla reporter – confirmation of human vitamin D receptor inhibitors in reporter cells; shares compounds with VDR inh; VDR beta-lactamase reporter cells, FRET ratio; cells co-treated with VDR agonist LG190178; Potency, µM (series often up to 46.1 µM), for inactives: at the highest dose activity change, negative = inhibition, usual class: inhibitors; 840 compounds, 23% hits; also: potency is read from the fitted curve at half-maximal effect; % is scaled to controls: 0 for no effect and ±100 for the full control effect
VDR viability – cytotoxic in counter-screen for VDR inhibitors. shares compounds with VDR inh. cytotoxicity counter-screen, cell viability, qHTS. Potency, µM (top dose mostly 48.3 µM), without a hit: at the top dose activity change, negative = cytotoxicity, usual class: cytotoxic. 840 compounds, 18% hits. AID 602204;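 also: potency is read from the fitted curve at half-maximal effect; plate controls were DMSO for no effect and high-concentration cycloheximide for full effect; nearly all actives have a fitted effect of over 75% in size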
TbPYK confirm – confirmation of Trypanosoma brucei pyruvate kinase inhibitors; shares compounds with PLK1 PBD block; recombinant TbPYK, Kinase-Glo ATP luminescence; Potency, µM (doses to about 76.9 µM), for inactives: at the top dose activity change, negative = inhibition, usual class: inhibitors; 890 compounds, 67% hits; also: potency is read from the fitted curve at half-maximal effect; % is scaled to controls: 0 for no effect and ±100 for the full control effect; nearly all actives have a fitted effect of over 70% in size
TbPYK orthogonal – TbPYK inhibition, orthogonal confirmation | shares compounds with PLK1 PBD block | recombinant TbPYK, ADP-Glo luminescence, 60 min | Potency, µM (series often up to 76.9 µM), for inactives: at the top dose activity change, negative = inhibition, actives largely listed as inhibitors | 890 compounds, 62% hits; also: potency is read from the fitted curve at half-maximal effect; % is scaled to controls: 0 for no effect and ±100 for the full control effect; nearly all actives have a fitted effect of over 75% in size
Numbers without * were called inactive; ? = inconclusive; · = not tested or not shown; [ ] = dose if it differs, or a comment. Unless noted, calls follow the shape of the dose curve; as a rule, active = well fitted curve in the direction sought with a large enough effect; inconclusive = small, poorly fitted or top-dose-only effect, or another doubt; inactive = no such curve, though single readings can be large; an effect the other way counts as inactive or inconclusive.

SMILES | PLK1 PBD block | Pin1 inh | Tb PFK inh-1 | VDR inh | S-ASM inh | TDP1 inh | TbPFK ATP | Tb PFK inh-2 | others
O=C1CN=C(c2ccccc2)c2cc(Cl)ccc2N1CC1CC1 | · | · | · | -24% | · | · | · | ·
ClC(Cl)(c1nnnn1-c1ccccc1)c1nnnn1-c1ccccc1 | 1.9µM* | -7% | 11µM* | 3.5µM* | -1% | 5% | 3.4µM* | 11µM* | VDR inh confirm=3.4*;VDR FP fluor=?;VDR bla reporter=?;VDR viability=16µM*
COc1ccc2c3c1O[C@H]1[C@@H](O)C=C[C@H]4C(C2)NCCC341 (some centres undefined) | · | · | · | -12% | · | 4% | · | ·
O=S1(=O)N(Cc2ccccc2)CCCN1Cc1ccc(F)cc1Cl | · | 0% | · | -3% | · | · | · | ·
CCc1ccc(-n2nc(C)c3c2NC(=O)CSC3c2ccc(OC)cc2OC)cc1 (centres undefined) | · | 3% | · | 10% | · | -6% | · | ·
Cc1ccc(S(=O)(=O)CNC(=S)c2ccc3ccccc3c2)cc1 | ? | -10% | ? | -27% | ? | 9% | -17% | 30µM*
COc1cc2c(cc1O)[C@H]1Cc3ccc(OC)c(O)c3CN1CC2 | · | · | · | -11% | · | 11%[21 µM] | 1% | -1% | USP1 UbRho=?
O=C(O)CCCCC1SCC2NC(=O)NC21 (centres undefined) | -11% | 1% | 0% | 6% | 5% | 24% | · | ·
CCOc1cc(/C=C\[N+](=O)[O-])ccc1OCC(=O)N1CCOCC1 | 21µM* | 8% | ? | 28µM* | -4% | 3% | -34% | ? | VDR inh confirm=27*;VDR FP fluor=?;VDR bla reporter=?;VDR viability=?
CN1C2CC(=O)CC1C(O)C2 (centres undefined) | · | · | · | 0% | · | 7% | · | ·
Cc1c(C=O)c2ccccc2n1Cc1ccccc1F | -15% | -1% | -1% | 10% | -1% | -4% | · | ·
Clc1cncc(N2CCNCC2)n1 | · | · | · | 1% | · | -4% | · | ·
Cn1c(=O)[nH]c(=O)c2c1nc(SCCN1CCCCC1)n2CCCc1ccccc1 | 2.4µM* | -4% | ? | 35µM* | -1% | 0% | 6.7µM* | 17µM* | TbPYK confirm=3.5µM*;TbPYK orthogonal=4.5µM*
CSc1ccc(C(=S)N2CCN(C)CC2)cc1 | 30µM* | -6% | ? | -54% | -1% | -3% | 21µM* | ?
CC(C)c1ccc(NC(=O)CN2C(=O)CN=C(c3ccccc3)c3ccccc32)cc1 | · | -2% | · | -5% | · | 2% | · | ·
COc1ccccc1OCC(=O)N1CCN(Cc2ccc3c(c2)OCO3)CC1 | 0% | -7% | -5% | -22% | 1% | -3% | · | ·
Cc1ccc(/C=C2/NC(=O)N(Cc3ccccc3F)C2=O)o1 | -3% | 7% | ? | 79µM* | 8% | 4% | ? | -27% | TbPYK confirm=?;TbPYK orthogonal=35µM*
O=[N+]([O-])c1ccc(Sc2cccc[n+]2[O-])c2nonc12 | 0.95µM* | ? | 11µM* | 8.9µM* | 2% | 9% | 2.7µM* | 9.5µM* | VDR inh confirm=6*;VDR FP fluor=?;VDR bla reporter=3.7µM*;VDR viability=?
CN1CCN(C(=S)c2ccc(N(C)C)cc2)CC1 | 10µM* | 1% | ? | ? | -1% | 5% | 12µM* | 27µM*
COc1ccc(OC)c(-c2c3cc(O)c(=O)cc-3oc3cc(O)c(O)cc23)c1 | 2.1µM* | ? | 9.5µM* | 25µM* | -18% | 9% | ? | 3.8µM* | VDR inh confirm=24*;VDR FP fluor=?;VDR bla reporter=-24%;VDR viability=?
CC(=NCCN1CCCCC1)c1c(O)n(-c2ccccc2)c(=O)[nH]c1=O | -6% | -2% | -5% | -6% | -1% | 1% | · | ·
NNC(=O)CNc1cccc(Br)c1 | -15% | -6% | 15µM* | 12% | -1% | · | 21µM* | ?
CCCN(CCC)c1c([N+](=O)[O-])cc(C(F)(F)F)cc1[N+](=O)[O-] | · | · | · | 11% | · | 16%[56.1 µM] | · | ·
Oc1ccc(/C=N/Nc2nccnc2Cl)cc1 | -11% | 4% | ? | -13% | -1% | 2% | -31% | 19µM* | TbPYK confirm=16µM*;TbPYK orthogonal=13%
CC(Nc1cccc([N+](=O)[O-])c1)C(=O)Nc1ccc(S(=O)(=O)N2CCCC2)cc1 (centres undefined) | -1% | -6% | ? | -2% | -9% | 2% | ? | ?
COc1cc(N[C@@H](C)CCCN)c2ncccc2c1 | · | · | · | 5% | · | 10%[56.1 µM] | 4% | -5% | USP1 UbRho=20µM*
ClCCN(CCCl)c1ccc(C=NNc2ncccn2)cc1 | -3% | -5% | · | -8% | -8% | · | · | ·
COc1ccc(Cc2c(O)[nH]c(=O)[nH]c2=O)c(OC)c1 | -3% | · | 2% | -6% | -4% | 4% | · | ·
